The record followed here is a collection of fitness landscapes (doi:10.1016/j.celrep.2020.107928).

B1: Caulobacter ParB omega fusion; a variant is named by its letters at X, in order, B8GW30 (parent)
chain: MESVVVGEPGMSEGRRGLGRGLSALLGEVDAAPAQAPGEQLGGSREAPIEILQRNPDQPRRTFREEDLEDLSNSIREKGVLQPILVRPSPDTAGEYQIVAGERAWRAAQRAGLKTVPIMVRELDDLAVLEIGIIENVQRADLNVLEEALSYKVLMEKFERTQENIAQTIGKSXSHVANXMRLLXLPDEVQSYLVSGELTAXHARAIAAAADPVALAKQIIEGGLSVRETEALARKAPNLSAGKSKGGRPPRVKDTDTQALESDLSSVLGLDVSIDHRGSTGTLTITYATLEQLDDLCNRLTRGI

The full ranking holds about 81,000 sequences; the median of “one-hybrid fitness for binding parS DNA” is about -0.17, and the highest 2% start at about 0.51. Shown is part of a subset that was picked to be rich in the highest values. Bounds are passed on as bounds.

The variants in the experiment derive from B1. Kind of experiment: one-hybrid fitness for binding parS DNA (scaled: cognate 1, non-cognate 0); higher = stronger binding. The conditions noted are these: with parS DNA site. The gist of the method: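 On M9-minus-histidine containing 0.1 mM IPTG and 5 mM 3-AT, E. coli USO cells with a HIS3 reporter, site 19 bp from the promoter, grew 48 hours at 37°C to select Caulobacter ParB libraries randomised at four specificity codons. Plasmids from before and after were Illumina-sequenced, with three replicate libraries pooled and variants under 10 reads left out. Fitness is the log change in variant-to-wild-type read ratio, rescaled against cognate and non-cognate.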
For the variant RYTT, the “one-hybrid fitness for binding parS DNA” value was 0.884.

Regarding RYTM, the “one-hybrid fitness for binding parS DNA” value was determined as 0.295.

Consider RYTN, for which the “one-hybrid fitness for binding parS DNA” value amounted to 0.429.

As to RYTH, the “one-hybrid fitness for binding parS DNA” value is ≤ 0.2.

For the variant RYTK, the “one-hybrid fitness for binding parS DNA” value is ≤ 0.2.

Take RYTC: the “one-hybrid fitness for binding parS DNA” value came out at 0.903.

In the case of RYTS, the “one-hybrid fitness for binding parS DNA” value is 0.904.

In the case of RYTG, the “one-hybrid fitness for binding parS DNA” value was determined as 0.992.

As to RFHK, the “one-hybrid fitness for binding parS DNA” value was ≤ 0.2.

For the variant NTHH, the “one-hybrid fitness for binding parS DNA” value was ≤ 0.2.

On to YAER, for which the “one-hybrid fitness for binding parS DNA” value was ≤ 0.2.

For the variant SRAR, the “one-hybrid fitness for binding parS DNA” value was ≤ 0.2.

With DHRG, the “one-hybrid fitness for binding parS DNA” value is ≤ 0.2.

With WTKG, the “one-hybrid fitness for binding parS DNA” value was ≤ 0.2.

As to TPGV, the “one-hybrid fitness for binding parS DNA” value was ≤ 0.2.

In the case of PQLQ, the “one-hybrid fitness for binding parS DNA” value is ≤ 0.2.

In the case of KWFG, the “one-hybrid fitness for binding parS DNA” value is ≤ 0.2.

RWAF: the “one-hybrid fitness for binding parS DNA” value was ≤ 0.2.

RWAG: the “one-hybrid fitness for binding parS DNA” value amounted to 0.72.

In the case of RWFK, the “one-hybrid fitness for binding parS DNA” value was ≤ 0.2.

As for RWAM, the “one-hybrid fitness for binding parS DNA” value is ≤ 0.2.

In the case of RWFG, the “one-hybrid fitness for binding parS DNA” value came to 0.615.

Consider TYPT, for which the “one-hybrid fitness for binding parS DNA” value was ≤ 0.2.

As for MSSI, the “one-hybrid fitness for binding parS DNA” value was ≤ 0.2.

Take DTPG: the “one-hybrid fitness for binding parS DNA” value is ≤ 0.2.

On to HKES, for which the “one-hybrid fitness for binding parS DNA” value is ≤ 0.2.

Take ANPQ: the “one-hybrid fitness for binding parS DNA” value is ≤ 0.2.

In the case of WNSC, the “one-hybrid fitness for binding parS DNA” value was ≤ 0.2.

Regarding RNDN, the “one-hybrid fitness for binding parS DNA” value was determined as 0.226.

On to RNDS, for which the “one-hybrid fitness for binding parS DNA” value stood at 0.823.

Turning to RNNS, the “one-hybrid fitness for binding parS DNA” value is 0.969.

Turning to RNND, the “one-hybrid fitness for binding parS DNA” value is ≤ 0.2.

Turning to RNNP, the “one-hybrid fitness for binding parS DNA” value is ≤ 0.2.

In the case of RNDP, the “one-hybrid fitness for binding parS DNA” value was ≤ 0.2.

In the case of HDLV, the “one-hybrid fitness for binding parS DNA” value is ≤ 0.2.

For IGRI, the “one-hybrid fitness for binding parS DNA” value is ≤ 0.2.

As to WCIS, the “one-hybrid fitness for binding parS DNA” value is ≤ 0.2.

As for PFSI, the “one-hybrid fitness for binding parS DNA” value is ≤ 0.2.

As for AYDD, the “one-hybrid fitness for binding parS DNA” value is ≤ 0.2.

For the variant RKLY, the “one-hybrid fitness for binding parS DNA” value came to 0.402.

In the case of RKYD, the “one-hybrid fitness for binding parS DNA” value was ≤ 0.2.

As to RKGP, the “one-hybrid fitness for binding parS DNA” value was ≤ 0.2.

In the case of RKQG, the “one-hybrid fitness for binding parS DNA” value came to 0.913.

RKLG: the “one-hybrid fitness for binding parS DNA” value stood at 0.964.

Consider RKQR, for which the “one-hybrid fitness for binding parS DNA” value is ≤ 0.2.

On to RKLK, for which the “one-hybrid fitness for binding parS DNA” value was ≤ 0.2.

In the case of RKYG, the “one-hybrid fitness for binding parS DNA” value was determined as 0.952.

As to RKQM, the “one-hybrid fitness for binding parS DNA” value is ≤ 0.2.

Consider RKYN, for which the “one-hybrid fitness for binding parS DNA” value is 0.297.

Consider RKGH, for which the “one-hybrid fitness for binding parS DNA” value is ≤ 0.2.

In the case of RKGG, the “one-hybrid fitness for binding parS DNA” value was determined as 0.937.

Regarding ASNF, the “one-hybrid fitness for binding parS DNA” value was ≤ 0.2.

As to STMD, the “one-hybrid fitness for binding parS DNA” value was ≤ 0.2.

In the case of THAI, the “one-hybrid fitness for binding parS DNA” value is ≤ 0.2.

HFAT: the “one-hybrid fitness for binding parS DNA” value was ≤ 0.2.

VNIM: the “one-hybrid fitness for binding parS DNA” value was ≤ 0.2.

As to GRPC, the “one-hybrid fitness for binding parS DNA” value was ≤ 0.2.

For ANQN, the “one-hybrid fitness for binding parS DNA” value was ≤ 0.2.

Consider HYCT, for which the “one-hybrid fitness for binding parS DNA” value was ≤ 0.2.

With RKCG, the “one-hybrid fitness for binding parS DNA” value came to 0.971.

As for RKRD, the “one-hybrid fitness for binding parS DNA” value is ≤ 0.2.

Regarding RKCQ, the “one-hybrid fitness for binding parS DNA” value is ≤ 0.2.

RKHR: the “one-hybrid fitness for binding parS DNA” value was ≤ 0.2.

Consider RKHF, for which the “one-hybrid fitness for binding parS DNA” value was ≤ 0.2.

Take RKRP: the “one-hybrid fitness for binding parS DNA” value was ≤ 0.2.

For the variant RKHG, the “one-hybrid fitness for binding parS DNA” value stood at 0.925.

In the case of RKRG, the “one-hybrid fitness for binding parS DNA” value is 0.851.

In the case of RKCM, the “one-hybrid fitness for binding parS DNA” value was determined as 0.286.

Consider QYTT, for which the “one-hybrid fitness for binding parS DNA” value was ≤ 0.2.

On to HLKG, for which the “one-hybrid fitness for binding parS DNA” value was ≤ 0.2.

Turning to TWTY, the “one-hybrid fitness for binding parS DNA” value was ≤ 0.2.

Regarding QNAG, the “one-hybrid fitness for binding parS DNA” value is ≤ 0.2.

In the case of GTTH, the “one-hybrid fitness for binding parS DNA” value was ≤ 0.2.

For SETA, the “one-hybrid fitness for binding parS DNA” value was ≤ 0.2.

As to TDDG, the “one-hybrid fitness for binding parS DNA” value was ≤ 0.2.

With QFHD, the “one-hybrid fitness for binding parS DNA” value is ≤ 0.2.

As to RMDT, the “one-hybrid fitness for binding parS DNA” value worked out at 0.794.

Regarding RMGK, the “one-hybrid fitness for binding parS DNA” value is ≤ 0.2.

In the case of RMGT, the “one-hybrid fitness for binding parS DNA” value turned out to be 0.937.

RMRQ: the “one-hybrid fitness for binding parS DNA” value is ≤ 0.2.

For the variant RMDF, the “one-hybrid fitness for binding parS DNA” value was found to be 0.223.

In the case of RMGF, the “one-hybrid fitness for binding parS DNA” value was found to be 0.269.

On to RMRT, for which the “one-hybrid fitness for binding parS DNA” value worked out at 0.812.

In the case of RMDL, the “one-hybrid fitness for binding parS DNA” value is ≤ 0.2.

In the case of RMRM, the “one-hybrid fitness for binding parS DNA” value worked out at 0.379.

In the case of RMNT, the “one-hybrid fitness for binding parS DNA” value was 0.904.

For RMNF, the “one-hybrid fitness for binding parS DNA” value came out at 0.237.

As for RMND, the “one-hybrid fitness for binding parS DNA” value is ≤ 0.2.

As for GTPS, the “one-hybrid fitness for binding parS DNA” value was ≤ 0.2.

For EHHI, the “one-hybrid fitness for binding parS DNA” value was ≤ 0.2.

Take KHQH: the “one-hybrid fitness for binding parS DNA” value was ≤ 0.2.

For PMNI, the “one-hybrid fitness for binding parS DNA” value was ≤ 0.2.

As to RECV, the “one-hybrid fitness for binding parS DNA” value is ≤ 0.2.

For the variant NATT, the “one-hybrid fitness for binding parS DNA” value is ≤ 0.2.

For LRNV, the “one-hybrid fitness for binding parS DNA” value was ≤ 0.2.

MRHY: the “one-hybrid fitness for binding parS DNA” value is ≤ 0.2.

As for KGRF, the “one-hybrid fitness for binding parS DNA” value was ≤ 0.2.

In the case of YADG, the “one-hybrid fitness for binding parS DNA” value was ≤ 0.2.

Consider YTRC, for which the “one-hybrid fitness for binding parS DNA” value is ≤ 0.2.

Consider QWHV, for which the “one-hybrid fitness for binding parS DNA” value was ≤ 0.2.

For RMQP, the “one-hybrid fitness for binding parS DNA” value was ≤ 0.2.

As for RMSF, the “one-hybrid fitness for binding parS DNA” value was determined as 0.258.

Regarding RMYD, the “one-hybrid fitness for binding parS DNA” value is ≤ 0.2.

With RMQT, the “one-hybrid fitness for binding parS DNA” value was found to be 0.921.

Regarding RMST, the “one-hybrid fitness for binding parS DNA” value came to 0.945.

In the case of RMQD, the “one-hybrid fitness for binding parS DNA” value came to 0.318.

RMYT: the “one-hybrid fitness for binding parS DNA” value is 0.923.

For RMYP, the “one-hybrid fitness for binding parS DNA” value was ≤ 0.2.

Consider RMSM, for which the “one-hybrid fitness for binding parS DNA” value was found to be 0.37.

With VHYL, the “one-hybrid fitness for binding parS DNA” value is ≤ 0.2.

In the case of ADVS, the “one-hybrid fitness for binding parS DNA” value was ≤ 0.2.

Regarding GAPV, the “one-hybrid fitness for binding parS DNA” value was ≤ 0.2.

Turning to SQVL, the “one-hybrid fitness for binding parS DNA” value was ≤ 0.2.

As for AMKY, the “one-hybrid fitness for binding parS DNA” value is ≤ 0.2.

As for GIMG, the “one-hybrid fitness for binding parS DNA” value was ≤ 0.2.

Consider SACQ, for which the “one-hybrid fitness for binding parS DNA” value is ≤ 0.2.

On to RWLW, for which the “one-hybrid fitness for binding parS DNA” value is ≤ 0.2.

As to RMFD, the “one-hybrid fitness for binding parS DNA” value is ≤ 0.2.

RMAH: the “one-hybrid fitness for binding parS DNA” value turned out to be 0.282.

In the case of RMAS, the “one-hybrid fitness for binding parS DNA” value stood at 0.991.

In the case of RMFP, the “one-hybrid fitness for binding parS DNA” value was ≤ 0.2.

RMFS: the “one-hybrid fitness for binding parS DNA” value was determined as 1.07.

Regarding RMAN, the “one-hybrid fitness for binding parS DNA” value turned out to be 0.46.

Consider PWEY, for which the “one-hybrid fitness for binding parS DNA” value is ≤ 0.2.

As for LATA, the “one-hybrid fitness for binding parS DNA” value was ≤ 0.2.

As for RLDI, the “one-hybrid fitness for binding parS DNA” value was ≤ 0.2.

Turning to ENYW, the “one-hybrid fitness for binding parS DNA” value was ≤ 0.2.

Regarding AEQK, the “one-hybrid fitness for binding parS DNA” value was ≤ 0.2.

Take RYFN: the “one-hybrid fitness for binding parS DNA” value is 0.425.

As for RYFS, the “one-hybrid fitness for binding parS DNA” value worked out at 1.02.

In the case of RYAS, the “one-hybrid fitness for binding parS DNA” value was found to be 0.917.

Take RYAP: the “one-hybrid fitness for binding parS DNA” value is ≤ 0.2.

With RYFP, the “one-hybrid fitness for binding parS DNA” value is ≤ 0.2.

For RYAH, the “one-hybrid fitness for binding parS DNA” value is ≤ 0.2.

As to PWFC, the “one-hybrid fitness for binding parS DNA” value was ≤ 0.2.

RMDP: the “one-hybrid fitness for binding parS DNA” value is ≤ 0.2.

With RMRS, the “one-hybrid fitness for binding parS DNA” value stood at 0.868.

Take RMLH: the “one-hybrid fitness for binding parS DNA” value was determined as 0.275.

In the case of RMDS, the “one-hybrid fitness for binding parS DNA” value was found to be 1.02.

Turning to RMRN, the “one-hybrid fitness for binding parS DNA” value was 0.418.

As for RMLN, the “one-hybrid fitness for binding parS DNA” value turned out to be 0.439.

As for RMNY, the “one-hybrid fitness for binding parS DNA” value came to 0.529.

For the variant RMDY, the “one-hybrid fitness for binding parS DNA” value was 0.405.

Consider RMRP, for which the “one-hybrid fitness for binding parS DNA” value was ≤ 0.2.

As to RMLS, the “one-hybrid fitness for binding parS DNA” value amounted to 1.04.

With RMDD, the “one-hybrid fitness for binding parS DNA” value is ≤ 0.2.

With FDLP, the “one-hybrid fitness for binding parS DNA” value was ≤ 0.2.

Regarding LARN, the “one-hybrid fitness for binding parS DNA” value was ≤ 0.2.

On to YKTN, for which the “one-hybrid fitness for binding parS DNA” value is ≤ 0.2.

For the variant PMMG, the “one-hybrid fitness for binding parS DNA” value was ≤ 0.2.

Take TDRN: the “one-hybrid fitness for binding parS DNA” value was ≤ 0.2.

For IALI, the “one-hybrid fitness for binding parS DNA” value is ≤ 0.2.

HAQR: the “one-hybrid fitness for binding parS DNA” value was ≤ 0.2.
